About 2,500 (0.83%) of roughly 300,000 compounds were called active. Cut-off read from the data, not from the text of the source: active = inhibition above about 60%; inconclusive = no clear call, values can overlap the other calls; inactive = below that. Shown is part of a subset that was picked to be rich in actives.
Assay: 5' untranslated region of α-synuclein, MLPCN primary screen (AID 1813);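 note: H4 neuroglioblastoma cells stably carrying SNCA 5'UTR luciferase fusion; 0% = DMSO wells and 100% = positive control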
Settings: alpha-synuclein 5'UTR reporter, inhibitor activity; active compounds read high; tested at 7.5 µM

Row | SMILES | inhibition
1 | CN1CCN(c2cc(N3CCNCC3)ccc2[N+](=O)[O-])CC1 | 9.3% (inactive)
2 | Cc1cccc(NC(=O)N2CC3CC(C2)c2cccc(=O)n2C3)c1 (stereo not given) | 13.7% (inactive)
3 | CSc1nc2ccc(C)cc2c(=O)n1-c1cccnc1 | -1.34% (inactive)
4 | CCOc1ccc(-c2cc(C)[n+](CCN(CC)CC)c(-c3ccc(OCC)cc3)c2)cc1 | 95.2% (active)
5 | CCN(N=Nc1nonc1OC)c1nonc1OC | -2.32% (inactive)
6 | O=C(OCCN1CCOCC1)C1(c2ccccc2)CCCC1 | 1.68% (inactive)
7 | Cc1ccc(Cn2c(C)c3cnn(CC(=O)N4CCC5(CC4)OCCO5)c(=O)c3c2C)cc1 | 12% (inactive)
8 | CC(C)n1c(=O)c(C=Nc2ccc(Br)cc2)c(O)n(Cc2ccco2)c1=O | -1.22% (inactive)
9 | CNP1(NC)=Nc2nn(-c3ccccc3)c(N)c2C(c2ccccc2)=N1 | 9.19% (inactive)
10 | Cc1c(Oc2cc(NN3CCCCC3)c([N+](=O)[O-])cc2[N+](=O)[O-])cccc1[N+](=O)[O-] | 15.3% (inactive)
11 | c1cc2c(cc1[C@H]1OC[C@H]3[C@@H]1CO[C@@H]3c1ccc3c(c1)OCO3)OCO2 | 72.8% (active)
12 | CCCCCCCCCCCCn1ccc(=N)cc1 | 104% (active)
13 | CN(C)c1ccc(/C=C2\CC3C4CC=C5CC(O)CCC5(C)C4CCC3(C)C2=O)cc1 (stereo not given) | 8.56% (inactive)
14 | c1cc2c(cc1CCNC1CCCCCC1)OCO2 | 2.86% (inactive)
15 | O=C1/C(=C\c2ccc3c(c2)OCO3)N2CCC1CC2 | 17.4% (inactive)
16 | Cc1cccc2c(CCN)c[nH]c12 | 10.6% (inactive)
17 | Cc1nc2ccc(N3CCN(C)CC3)cc2nc1C | -72% (inactive)
18 | COc1ccc2c(c1O)-c1cccc3c1[C@@H](C2)N(C)CC3 | -3.62% (inactive)
19 | COc1cccc(-c2nc3ccc(N4CCN(C)CC4)cc3[nH]2)c1 | 68.9% (active)
20 | Cc1ccc(P(=S)(c2ccc(C)o2)N2CCOCC2)o1 | -9.28% (inactive)

Source: PubChem BioAssay AID1813 (Broad Institute, 2009)
